# Measured values published in ChEMBL document CHEMBL1961873, “Compounds: GSK PKIS; Assays: Nanosyn kinase panel” (2012).
# Columns and labels:
# [1] = biological target: T1, Tyrosine-protein kinase ITK/TSK (Homo sapiens) (UniProt Q08881); conditions: at 1 µM;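 note: values are mean percent inhibition of ITK from the GSK PKIS screen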
# T1 sequence (whole entry): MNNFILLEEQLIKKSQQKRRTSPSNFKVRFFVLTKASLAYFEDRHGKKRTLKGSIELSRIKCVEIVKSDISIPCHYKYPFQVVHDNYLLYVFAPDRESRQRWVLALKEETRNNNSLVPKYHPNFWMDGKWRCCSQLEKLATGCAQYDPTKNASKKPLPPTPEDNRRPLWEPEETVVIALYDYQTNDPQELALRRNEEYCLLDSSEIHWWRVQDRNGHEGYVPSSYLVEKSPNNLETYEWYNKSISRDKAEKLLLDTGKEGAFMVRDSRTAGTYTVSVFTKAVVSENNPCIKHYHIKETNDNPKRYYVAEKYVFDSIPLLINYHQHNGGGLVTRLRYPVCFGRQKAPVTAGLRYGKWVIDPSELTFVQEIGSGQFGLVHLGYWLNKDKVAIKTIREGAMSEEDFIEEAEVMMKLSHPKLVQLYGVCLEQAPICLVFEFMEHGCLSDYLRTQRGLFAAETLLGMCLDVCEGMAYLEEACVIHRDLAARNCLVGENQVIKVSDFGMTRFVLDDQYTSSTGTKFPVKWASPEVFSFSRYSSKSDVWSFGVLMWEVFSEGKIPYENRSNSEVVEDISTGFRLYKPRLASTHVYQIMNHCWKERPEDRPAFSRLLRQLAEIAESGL
# [2] = biological target: Tyrosine-protein kinase JAK1 (Homo sapiens) (UniProt P23458); conditions: at 0.1 µM
# [3] = biological target: Tyrosine-protein kinase JAK1 (Homo sapiens) (UniProt P23458); conditions: at 1 µM
# [4] = biological target: Tyrosine-protein kinase JAK2 (Homo sapiens) (UniProt O60674); conditions: at 0.1 µM
# [5] = biological target: Tyrosine-protein kinase JAK2 (Homo sapiens) (UniProt O60674); conditions: at 1 µM
# [6] = biological target: T2, Tyrosine-protein kinase JAK3 (Homo sapiens) (UniProt P52333); conditions: at 0.1 µM
# T2 sequence (whole entry): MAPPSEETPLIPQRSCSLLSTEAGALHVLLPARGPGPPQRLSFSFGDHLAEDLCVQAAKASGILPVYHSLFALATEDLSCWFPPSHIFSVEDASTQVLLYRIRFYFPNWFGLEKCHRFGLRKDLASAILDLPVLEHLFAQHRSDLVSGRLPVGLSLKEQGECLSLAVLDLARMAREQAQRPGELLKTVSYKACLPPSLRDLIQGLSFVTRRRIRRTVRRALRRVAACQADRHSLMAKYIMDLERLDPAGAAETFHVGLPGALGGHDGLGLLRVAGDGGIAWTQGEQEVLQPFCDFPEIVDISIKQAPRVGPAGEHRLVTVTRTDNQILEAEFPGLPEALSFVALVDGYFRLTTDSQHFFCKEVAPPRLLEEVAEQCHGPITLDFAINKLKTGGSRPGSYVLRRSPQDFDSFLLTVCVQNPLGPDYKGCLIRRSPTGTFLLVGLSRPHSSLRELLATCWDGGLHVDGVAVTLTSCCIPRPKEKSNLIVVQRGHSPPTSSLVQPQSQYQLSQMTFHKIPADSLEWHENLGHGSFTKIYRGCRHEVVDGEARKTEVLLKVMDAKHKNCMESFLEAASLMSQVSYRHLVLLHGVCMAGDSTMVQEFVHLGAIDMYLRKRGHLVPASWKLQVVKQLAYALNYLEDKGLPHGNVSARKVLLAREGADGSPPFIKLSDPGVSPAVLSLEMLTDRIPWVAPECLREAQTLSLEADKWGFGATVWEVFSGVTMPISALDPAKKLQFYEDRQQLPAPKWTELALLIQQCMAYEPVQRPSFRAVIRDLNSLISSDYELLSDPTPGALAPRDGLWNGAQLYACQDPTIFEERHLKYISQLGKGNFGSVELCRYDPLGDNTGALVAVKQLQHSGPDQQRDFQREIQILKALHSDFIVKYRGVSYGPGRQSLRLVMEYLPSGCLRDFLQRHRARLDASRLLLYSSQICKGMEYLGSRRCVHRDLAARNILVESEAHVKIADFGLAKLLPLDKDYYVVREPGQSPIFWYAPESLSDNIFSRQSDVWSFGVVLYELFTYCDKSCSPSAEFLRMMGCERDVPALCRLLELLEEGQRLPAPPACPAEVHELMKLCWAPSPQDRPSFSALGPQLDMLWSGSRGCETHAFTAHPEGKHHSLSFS
# [7] = biological target: T2, Tyrosine-protein kinase JAK3 (Homo sapiens); conditions: at 1 µM
# [8] = biological target: Vascular endothelial growth factor receptor 2 (Homo sapiens) (UniProt P35968); conditions: at 0.1 µM
# [9] = biological target: Vascular endothelial growth factor receptor 2 (Homo sapiens) (UniProt P35968); conditions: at 1 µM
# [10] = biological target: Mast/stem cell growth factor receptor Kit (Homo sapiens) (UniProt P10721); conditions: at 0.1 µM
# [11] = biological target: Mast/stem cell growth factor receptor Kit (Homo sapiens) (UniProt P10721); conditions: at 1 µM
# [12] = system: Mast/stem cell growth factor receptor Kit (Homo sapiens), P10721 [D816V]; conditions: at 0.1 µM
# [13] = system: Mast/stem cell growth factor receptor Kit (Homo sapiens), P10721 [D816V]; conditions: at 1 µM
# [14] = system: Mast/stem cell growth factor receptor Kit (Homo sapiens), P10721 [T670I]; conditions: at 0.1 µM
# [15] = system: Mast/stem cell growth factor receptor Kit (Homo sapiens), P10721 [T670I]; conditions: at 1 µM
# [16] = system: Mast/stem cell growth factor receptor Kit (Homo sapiens), P10721 [V560G]; conditions: at 0.1 µM
# [17] = system: Mast/stem cell growth factor receptor Kit (Homo sapiens), P10721 [V560G]; conditions: at 1 µM
# [18] = biological target: Tyrosine-protein kinase Lck (Homo sapiens) (UniProt P06239); conditions: at 0.1 µM
# [19] = biological target: Tyrosine-protein kinase Lck (Homo sapiens) (UniProt P06239); conditions: at 1 µM
# [20] = biological target: Leukocyte tyrosine kinase receptor (Homo sapiens) (UniProt P29376); conditions: at 0.1 µM
# Sequence of Leukocyte tyrosine kinase receptor (Homo sapiens) (P29376 whole entry): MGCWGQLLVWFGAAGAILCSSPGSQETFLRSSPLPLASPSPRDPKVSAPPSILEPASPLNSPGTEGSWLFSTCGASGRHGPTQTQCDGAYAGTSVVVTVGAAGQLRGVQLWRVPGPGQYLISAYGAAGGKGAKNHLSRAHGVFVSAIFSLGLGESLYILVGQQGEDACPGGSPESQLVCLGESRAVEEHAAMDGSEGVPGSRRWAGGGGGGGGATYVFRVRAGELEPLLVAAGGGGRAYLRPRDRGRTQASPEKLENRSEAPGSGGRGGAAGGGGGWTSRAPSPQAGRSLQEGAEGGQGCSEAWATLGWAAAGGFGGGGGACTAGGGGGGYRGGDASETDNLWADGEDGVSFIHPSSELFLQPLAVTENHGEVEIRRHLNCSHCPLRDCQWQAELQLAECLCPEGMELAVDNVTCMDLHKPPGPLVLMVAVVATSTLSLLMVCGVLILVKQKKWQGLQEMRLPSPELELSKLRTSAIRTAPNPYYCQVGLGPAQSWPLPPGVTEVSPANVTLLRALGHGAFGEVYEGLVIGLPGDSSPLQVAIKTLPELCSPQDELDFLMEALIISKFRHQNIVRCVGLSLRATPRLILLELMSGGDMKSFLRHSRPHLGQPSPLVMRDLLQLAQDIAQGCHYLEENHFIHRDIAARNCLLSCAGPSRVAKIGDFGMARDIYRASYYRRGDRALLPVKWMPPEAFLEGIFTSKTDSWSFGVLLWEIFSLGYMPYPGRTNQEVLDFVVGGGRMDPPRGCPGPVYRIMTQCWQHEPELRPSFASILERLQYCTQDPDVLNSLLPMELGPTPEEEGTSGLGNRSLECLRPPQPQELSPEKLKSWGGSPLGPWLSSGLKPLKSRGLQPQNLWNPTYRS
# Sequence of Tyrosine-protein kinase JAK2 (Homo sapiens) (O60674 whole entry): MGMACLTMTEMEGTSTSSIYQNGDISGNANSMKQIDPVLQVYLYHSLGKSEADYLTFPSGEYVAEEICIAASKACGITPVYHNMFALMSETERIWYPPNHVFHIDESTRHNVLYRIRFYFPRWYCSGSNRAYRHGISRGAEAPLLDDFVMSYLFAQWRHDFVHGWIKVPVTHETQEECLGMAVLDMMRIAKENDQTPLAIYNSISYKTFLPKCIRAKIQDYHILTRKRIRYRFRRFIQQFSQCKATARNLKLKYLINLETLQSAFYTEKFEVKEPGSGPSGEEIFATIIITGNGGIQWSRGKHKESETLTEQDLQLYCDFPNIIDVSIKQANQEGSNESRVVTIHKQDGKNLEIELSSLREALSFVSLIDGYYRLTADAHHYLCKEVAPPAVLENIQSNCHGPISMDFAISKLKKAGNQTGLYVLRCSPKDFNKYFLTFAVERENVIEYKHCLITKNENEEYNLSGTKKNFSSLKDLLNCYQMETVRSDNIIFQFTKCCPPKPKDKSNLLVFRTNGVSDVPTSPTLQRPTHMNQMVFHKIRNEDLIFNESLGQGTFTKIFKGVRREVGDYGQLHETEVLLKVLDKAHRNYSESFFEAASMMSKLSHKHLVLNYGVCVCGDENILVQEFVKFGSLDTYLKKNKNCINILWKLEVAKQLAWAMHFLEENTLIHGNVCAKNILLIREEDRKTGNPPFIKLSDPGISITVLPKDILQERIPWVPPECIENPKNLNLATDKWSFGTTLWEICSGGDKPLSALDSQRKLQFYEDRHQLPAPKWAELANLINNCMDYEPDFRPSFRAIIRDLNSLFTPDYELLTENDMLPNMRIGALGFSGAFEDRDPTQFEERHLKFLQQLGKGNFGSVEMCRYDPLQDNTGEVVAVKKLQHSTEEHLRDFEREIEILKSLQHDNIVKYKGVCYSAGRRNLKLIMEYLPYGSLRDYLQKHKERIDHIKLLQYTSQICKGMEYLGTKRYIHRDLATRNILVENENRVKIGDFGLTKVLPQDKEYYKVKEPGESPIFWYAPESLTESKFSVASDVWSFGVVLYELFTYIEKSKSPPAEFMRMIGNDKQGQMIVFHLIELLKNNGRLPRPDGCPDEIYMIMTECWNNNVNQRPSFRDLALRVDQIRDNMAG
# Sequence of Vascular endothelial growth factor receptor 2 (Homo sapiens) (P35968 whole entry): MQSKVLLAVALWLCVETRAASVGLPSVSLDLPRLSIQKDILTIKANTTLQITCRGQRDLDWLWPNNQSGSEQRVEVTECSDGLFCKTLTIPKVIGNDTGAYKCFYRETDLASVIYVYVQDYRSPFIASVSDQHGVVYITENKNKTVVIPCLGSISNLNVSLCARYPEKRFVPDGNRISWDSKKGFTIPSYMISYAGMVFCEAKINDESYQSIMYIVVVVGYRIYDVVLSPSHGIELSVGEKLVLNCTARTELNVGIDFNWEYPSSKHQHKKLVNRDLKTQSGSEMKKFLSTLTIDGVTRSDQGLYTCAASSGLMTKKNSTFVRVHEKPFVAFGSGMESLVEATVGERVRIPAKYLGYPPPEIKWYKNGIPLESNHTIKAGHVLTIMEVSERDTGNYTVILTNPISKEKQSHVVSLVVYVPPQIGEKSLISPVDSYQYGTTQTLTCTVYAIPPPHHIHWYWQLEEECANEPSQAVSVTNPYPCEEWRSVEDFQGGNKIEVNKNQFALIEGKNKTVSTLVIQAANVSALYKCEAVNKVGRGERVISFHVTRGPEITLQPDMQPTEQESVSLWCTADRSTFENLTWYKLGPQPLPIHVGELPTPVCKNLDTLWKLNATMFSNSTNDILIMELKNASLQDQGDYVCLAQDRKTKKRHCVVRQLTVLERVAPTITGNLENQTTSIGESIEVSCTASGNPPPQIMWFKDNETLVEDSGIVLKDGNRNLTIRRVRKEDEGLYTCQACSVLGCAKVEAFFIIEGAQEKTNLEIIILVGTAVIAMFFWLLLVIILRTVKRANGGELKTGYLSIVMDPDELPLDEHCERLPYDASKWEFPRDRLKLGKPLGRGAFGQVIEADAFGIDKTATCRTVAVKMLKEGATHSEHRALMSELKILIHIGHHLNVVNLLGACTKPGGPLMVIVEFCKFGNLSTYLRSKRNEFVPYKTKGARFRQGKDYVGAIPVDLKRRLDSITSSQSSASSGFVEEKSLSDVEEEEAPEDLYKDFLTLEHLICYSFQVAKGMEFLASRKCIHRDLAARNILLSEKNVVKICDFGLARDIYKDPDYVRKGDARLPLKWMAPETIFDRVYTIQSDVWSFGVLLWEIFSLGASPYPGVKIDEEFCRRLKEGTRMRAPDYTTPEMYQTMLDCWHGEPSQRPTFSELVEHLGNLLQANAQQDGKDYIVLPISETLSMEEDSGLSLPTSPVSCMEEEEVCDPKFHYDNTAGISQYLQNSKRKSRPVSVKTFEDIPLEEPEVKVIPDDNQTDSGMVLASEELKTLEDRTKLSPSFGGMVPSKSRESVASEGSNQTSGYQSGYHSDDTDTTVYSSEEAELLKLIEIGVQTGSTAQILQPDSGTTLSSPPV
# Sequence of Mast/stem cell growth factor receptor Kit (Homo sapiens), P10721 [D816V] (P10721 whole entry D816V): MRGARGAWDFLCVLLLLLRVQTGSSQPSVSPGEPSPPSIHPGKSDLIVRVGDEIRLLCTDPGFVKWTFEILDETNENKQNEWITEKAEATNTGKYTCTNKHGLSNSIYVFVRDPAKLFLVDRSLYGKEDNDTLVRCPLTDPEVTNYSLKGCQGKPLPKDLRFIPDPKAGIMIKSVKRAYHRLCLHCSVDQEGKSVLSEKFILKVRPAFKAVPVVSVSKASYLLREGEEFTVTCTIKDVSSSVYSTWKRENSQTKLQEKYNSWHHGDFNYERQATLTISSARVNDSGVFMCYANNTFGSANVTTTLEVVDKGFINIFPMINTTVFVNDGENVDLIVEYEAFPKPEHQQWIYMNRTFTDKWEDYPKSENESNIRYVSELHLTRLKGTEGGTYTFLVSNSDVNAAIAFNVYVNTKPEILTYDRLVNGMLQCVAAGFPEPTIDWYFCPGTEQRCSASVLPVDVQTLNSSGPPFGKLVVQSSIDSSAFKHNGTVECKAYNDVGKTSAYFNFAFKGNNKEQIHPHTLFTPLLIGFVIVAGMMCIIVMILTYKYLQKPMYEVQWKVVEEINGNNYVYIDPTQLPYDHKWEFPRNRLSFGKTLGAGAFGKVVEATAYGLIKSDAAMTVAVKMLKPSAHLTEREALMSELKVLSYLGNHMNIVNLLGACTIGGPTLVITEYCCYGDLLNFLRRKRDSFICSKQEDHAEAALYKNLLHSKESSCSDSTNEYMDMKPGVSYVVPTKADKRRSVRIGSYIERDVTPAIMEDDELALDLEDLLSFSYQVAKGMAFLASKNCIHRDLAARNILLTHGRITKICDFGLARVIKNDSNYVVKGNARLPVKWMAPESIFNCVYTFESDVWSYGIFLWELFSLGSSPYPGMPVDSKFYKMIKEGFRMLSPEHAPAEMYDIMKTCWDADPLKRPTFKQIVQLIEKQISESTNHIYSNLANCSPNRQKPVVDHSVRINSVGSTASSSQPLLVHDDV
# Sequence of Tyrosine-protein kinase Lck (Homo sapiens) (P06239 2-509 limits assumed): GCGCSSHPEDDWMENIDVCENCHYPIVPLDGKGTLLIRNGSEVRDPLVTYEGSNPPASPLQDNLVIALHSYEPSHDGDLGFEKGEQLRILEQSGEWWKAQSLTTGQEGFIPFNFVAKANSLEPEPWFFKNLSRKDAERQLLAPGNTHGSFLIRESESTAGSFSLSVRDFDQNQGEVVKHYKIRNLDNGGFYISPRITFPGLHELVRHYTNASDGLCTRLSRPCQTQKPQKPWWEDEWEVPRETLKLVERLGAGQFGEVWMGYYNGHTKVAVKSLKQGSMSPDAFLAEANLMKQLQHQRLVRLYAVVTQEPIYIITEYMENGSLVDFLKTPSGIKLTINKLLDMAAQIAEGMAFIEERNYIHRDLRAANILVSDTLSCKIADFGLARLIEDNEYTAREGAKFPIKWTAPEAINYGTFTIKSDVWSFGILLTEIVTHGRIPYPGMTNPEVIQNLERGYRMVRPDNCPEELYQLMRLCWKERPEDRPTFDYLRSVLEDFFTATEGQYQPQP
# Sequence of Mast/stem cell growth factor receptor Kit (Homo sapiens) (P10721 whole entry): as the sequence (P10721 whole entry D816V) above, with V816D counted along it
# Sequence of Mast/stem cell growth factor receptor Kit (Homo sapiens), P10721 [V560G] (P10721 whole entry V560G): as the sequence (P10721 whole entry D816V) above, with V560G, V816D counted along it
# Sequence of Mast/stem cell growth factor receptor Kit (Homo sapiens), P10721 [T670I] (P10721 whole entry T670I): as the sequence (P10721 whole entry D816V) above, with T670I, V816D counted along it
Structure (SMILES),inhibition [1] [%],inhibition [2] [%],inhibition [3] [%],inhibition [4] [%],inhibition [5] [%],inhibition [6] [%],inhibition [7] [%],inhibition [8] [%],inhibition [9] [%],inhibition [10] [%],inhibition [11] [%],inhibition [12] [%],inhibition [13] [%],inhibition [14] [%],inhibition [15] [%],inhibition [16] [%],inhibition [17] [%],inhibition [18] [%],inhibition [19] [%],inhibition [20] [%]
COc1cc(C)c(N(C)C(=O)CN(C)C)cc1Nc1nc(Nc2cccc(F)c2C(N)=O)c2cc[nH]c2n1,-1.94,3.43,-5.28,0.96,1.71,-3.43,-3.47,1.87,1.78,0.03,-0.73,-0.92,0.99,-0.51,-1.63,-1.08,-3.38,-3.07,-1.56,11.7
O=C(Nc1ccc(Oc2ccc3[nH]c(NC(=O)c4ccccc4)nc3c2)cc1)Nc1cc(C(F)(F)F)ccc1F,2.09,1.88,7.18,1.51,4.06,-0.16,9.29,,,10.4,85.1,1.52,4.26,5.51,52.1,10.4,67,2.25,14.4,1.84
CN(C)CCCNc1nccc(-c2c(-c3ccc(F)cc3)nn3cc(C(F)(F)F)ccc23)n1,-1.31,0.29,-0.9,0.65,3.68,-2.83,-1.89,6.32,11.3,3.48,2.1,1.94,-0.31,0.09,0.14,6.47,4.04,-2.05,3.17,1.9
COc1cc2ncn(-c3cc(OCCc4ccccc4)c(C(N)=O)s3)c2cc1OC,2.27,1.72,-5.52,0.93,0.41,-0.27,-0.4,3.48,17,0.95,5.42,5.33,-0.63,0.21,-1.17,-2.95,-0.35,2.24,5.88,1.89
CCS(=O)(=O)c1ccc(OC)c(Nc2ncc(-c3ccccc3Cl)o2)c1,1.73,5.17,-2.96,1.84,0.94,0.9,4.04,8.35,33.8,17.3,85.2,0.9,0.58,0.14,24.3,3.4,8.88,4.24,10.2,1.67
COc1cc2ncn(-c3cc(OCc4cccs4)c(C(N)=O)s3)c2cc1OC,2.34,9.11,19.9,1.45,1.19,-2.77,-0.29,14.1,50.5,1.96,11.7,-0.06,3.94,1.45,7.04,1.25,4.05,-0.61,13.8,1.76
COc1cccc(-n2cnc3c(N/N=C/c4ccncc4)ncnc32)c1,-1.27,4.44,16.3,0.27,0.37,-2.48,-2.19,-0.11,11.2,33.4,83.4,0.1,3.79,-2.23,6.36,3.15,18.8,3.69,29.3,-1.69
CCc1ccc(Oc2nccc(-c3c(-c4ccc(F)cc4)ncn3C3CCNCC3)n2)cc1,2.38,4.16,4.5,1.64,2.94,-1.25,-0.22,5.19,13.5,4.71,3.31,4.91,1.86,2.54,2.33,-1.42,-1.63,3.37,6.55,2.71
